# Screens: PubChem BioAssay, several laboratories
# Only some compounds are listed: those with a hit (about 4% of all), similar ones and a draw of the others.
# NR3A LBD binder: modulates the human NR3A ligand-binding domain; NR3A LBD differential scanning fluorimetry, Tm shift; 0% = protein alone, 100% = glycine-bound protein; Tm shift relative to glycine control, % at 25 µM; hit rate 2.5% among 340,000;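 active = melting temperature shift of at least 10% of the positive control shift, at one fixed dose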
# ADAM10 inh: inhibitors of human ADAM10 | inhibition, % at 7 µM | AID 720582 | recombinant ADAM10, EDANS/DABCYL FRET peptide cleavage, 3 h | hit rate 0.62% among 370,000 | O14672;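 active = inhibition above a per-campaign cutoff equal to the mean of compounds falling between control-based bounds plus 3 SD, cut at about 20% in these data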
# Target sequence (O14672 214-748 limits assumed): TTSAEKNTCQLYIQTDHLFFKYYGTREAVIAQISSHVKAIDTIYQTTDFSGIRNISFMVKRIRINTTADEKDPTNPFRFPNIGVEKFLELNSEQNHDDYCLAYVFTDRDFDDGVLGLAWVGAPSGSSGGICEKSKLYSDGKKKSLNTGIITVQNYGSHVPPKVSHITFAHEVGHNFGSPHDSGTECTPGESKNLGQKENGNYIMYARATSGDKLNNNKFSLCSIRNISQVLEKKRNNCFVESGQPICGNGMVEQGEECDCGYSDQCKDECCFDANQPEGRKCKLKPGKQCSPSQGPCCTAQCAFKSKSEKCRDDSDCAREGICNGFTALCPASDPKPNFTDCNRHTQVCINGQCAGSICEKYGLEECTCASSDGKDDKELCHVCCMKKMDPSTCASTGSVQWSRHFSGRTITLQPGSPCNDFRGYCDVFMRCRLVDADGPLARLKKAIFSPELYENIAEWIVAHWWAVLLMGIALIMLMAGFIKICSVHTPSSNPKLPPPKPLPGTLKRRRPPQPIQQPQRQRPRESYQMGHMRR
# ADAM17 inh: inhibits human ADAM17. P78536. recombinant ADAM17, EDANS/DABCYL FRET peptide cleavage. inhibition, % at 6.95 µM. hit rate 0.83% among 370,000. AID 720648;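 active = inhibition above the mean of compounds lying between control limits plus 3 SD, set per campaign, cut at about 8.5% in these data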
# FAS-TE inh: blocks the thioesterase domain of human fatty acid synthase | P49327 | recombinant FAS-TE, OMFH fluorogenic substrate, fluorescence endpoint | inhibition, % at 15 µM | hit rate 0.67% among 360,000 | AID 602261;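 active = compounds whose normalised, plate-corrected inhibition of enzyme fluorescence in the single-dose primary screen is 50% or more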
# aDG glyco act: alpha-DG glycosylation activation; AID 624168; Pro5-aDG cells, alpha-DG glycosylation AlphaScreen (IIH6); 0% Pro5, 100% B10-LARGE cell signal; activation, % at 10 µM; hit rate 0.22% among 360,000;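 active = activation of at least 8% versus controls, or a plate z-score of at least 8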;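 also: Pro5 are CHO cells carrying HIG-tagged alpha-DG that lacks glycosylation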
# ADAM10 ctr: inhibits human ADAM10 in ADAM17 exosite counter-screen | inhibition, % at 6.95 µM | recombinant ADAM10, EDANS/DABCYL FRET peptide cleavage, 3 h | shares compounds with ADAM17 inh | AID 743256 | hit rate 47% among 2,900;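 active = mean inhibition over the triplicate runs exceeds the activity threshold set in the earlier primary screen, cut at about 20% in these data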
# ADAM17 confirm: human ADAM17 inhibition, confirmation; shares compounds with ADAM17 inh; recombinant ADAM17, EDANS/DABCYL QFRET peptide cleavage; inhibition, % at 6.95 µM; hit rate 65% among 2,900; AID 743257;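 active = mean inhibition across replicates above the hit cutoff set in the primary screen, cut at about 8.5% in these data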
# Hits are given with their value; n = inactive; x = no result shown.
SMILES,NR3A LBD binder,ADAM10 inh,ADAM17 inh,FAS-TE inh,aDG glyco act,ADAM10 ctr,ADAM17 confirm
CC(C)c1ccc(NC(=O)Cn2c(=O)oc3ccccc32)cc1,n,n,n,n,n,x,x
CC(=O)c1ccccc1OCC(O)CN1CCN(C(c2ccccc2)c2ccccc2)CC1 (stereo not given),n,n,11,n,n,n,n
Cc1cccc(Nc2nnc(SCC(=O)c3ccc(Br)s3)s2)c1C,n,n,12,n,n,n,12
CCOC(=O)Cc1csc(NC(=O)c2cc(C)c(C)s2)n1,n,n,11,n,n,n,8.9
CCOC(=O)C1(Cc2ccccc2C(F)(F)F)CCN(Cc2ccc(COC)o2)CC1,n,n,n,n,n,x,x
CN(CC(=O)Nc1ccc(Cl)c(C(F)(F)F)c1)C(=O)c1ccc(OCC2CCCO2)cc1 (stereo not given),n,n,8.7,n,n,25,9.7
CC(C)(C)NC(=O)C(c1ccc(O)cc1)N(C(=O)Cn1nnc(-c2ccc(F)cc2)n1)c1ccccc1F (stereo not given),n,n,9.9,n,n,39,18
CC(C)CC(=O)NC(=S)Nc1nc(-c2ccccc2)cs1,n,n,n,n,n,x,x
CSc1nc2ccc(NC(=O)c3ccc(=O)[nH]c3)cc2s1,n,n,n,n,n,x,x
COc1ccc(COC(=O)C2CCN(S(=O)(=O)c3ccc(OC)c(OC)c3)CC2)cc1,n,n,9.7,n,n,30,17
Cc1cc(C(=O)N/N=C/c2c(CO)cnc(C)c2O)c2ccccc2n1,n,n,n,n,n,x,x
COc1ccccc1/C=C/C1C(C(=O)OCC(C)C)=C(C)N=C2SCCC(=O)N21 (stereo not given),n,n,11,n,n,n,12
CCOC(=O)N1CCN(S(=O)(=O)c2ccc3c(c2)SC(C)C(=O)N3)CC1 (stereo not given),n,n,n,n,n,x,x
O=C(Nc1ccc(N2CCOCC2)c(S(=O)(=O)Nc2ccccc2Cl)c1)c1ccc(F)cc1,n,n,n,n,n,x,x
COc1ccc(S(=O)(=O)Nc2ccc3ccccc3c2)cc1C,n,n,10,n,n,29,18
CCCCC1CCC(C(=O)N(CCOC)c2c(N)n(CC(C)C)c(=O)[nH]c2=O)CC1 (stereo not given),n,n,9.3,n,n,n,n
Cc1cc(C)n(CC(=O)c2cccc(N)c2)n1,n,n,n,n,n,x,x
CCN1CCN(CC(=O)Nc2c(OC)cccc2OC)CC1,n,n,n,n,n,x,x
O=C(N=C1SC2CS(=O)(=O)CC2N1Cc1ccc(F)cc1)C1CC1 (stereo not given),n,n,n,n,n,x,x
COC(=O)COC(=O)c1ccc(O)cc1,n,n,n,n,n,x,x
COc1ccc(Cn2nnnc2C(c2cccs2)N2CCOCC2)cc1 (stereo not given),n,n,8.7,n,n,n,11
S=c1[nH]nc(-c2n[nH]c3c2CCC3)n1N=Cc1c2ccccc2cc2ccccc12,x,n,n,x,x,x,x
O=C(c1ccc(COCC(F)(F)F)o1)N1CCCCCC1,n,n,11,n,n,n,n
Cc1cc(F)cc(-c2cc(C(=O)NCc3cccc(Cl)c3)[nH]n2)c1,x,n,9.1,n,n,n,n
Cc1ccc(CC2(c3ccccc3)NC(=O)NC2=O)cc1 (stereo not given),n,n,18,n,n,n,18
SMILES,NR3A LBD binder,ADAM10 inh,ADAM17 inh,FAS-TE inh,aDG glyco act,ADAM10 ctr,ADAM17 confirm
NC(=O)CC[C@H](NC(=O)c1ccc(F)cc1)C(=O)OCC(=O)NCc1ccc(F)cc1,n,n,10,n,n,n,n
C=CCn1c(CCNC(=O)c2cccs2)nnc1SCC(=O)c1ccc(Cl)cc1,n,n,n,n,n,x,x
C=CCn1c(SCC(=O)c2c(N)n(C)c(=O)n(C)c2=O)nnc1-c1ccoc1C,n,n,n,n,n,x,x
CN(C)CCCn1c(SCc2c(Cl)cccc2Cl)nnc1-c1ccncc1,n,n,n,n,n,x,x
COc1cccc(NC(=O)Nc2cc(C)ccc2OC)c1,n,n,n,n,n,x,x
CC(C)(C)OC(=O)[C@H](Cc1ccccc1)NCC(=O)OCc1ccc(C(=O)NCc2ccccc2)cc1,x,n,8.7,x,x,n,n
CN(C(=O)c1cccc(NC(=O)Cc2cccc(NC(=O)C3CCN(C(=O)C4CCC4)CC3)c2)c1)C1CCC1,n,n,n,n,n,x,x
c1ccc2c(c1)OCCc1c-2[nH]c2ccccc12,n,n,n,n,n,x,x
CCOc1ccc(-c2noc(CCCC(=O)NC3CCCC3)n2)cc1OC,n,n,n,n,n,x,x
O=C(CSc1nc2ccc(NC(=O)c3ccccc3C(=O)O)cc2s1)Nc1ccc(F)c([N+](=O)[O-])c1,18,n,9.3,n,n,n,n
COc1ccc(CCN(Cc2ccccn2)C(=S)Nc2ccccc2Cl)cc1OC,n,n,8.7,n,n,n,n
Clc1ccccc1C(c1nnnn1Cc1ccco1)N1CCN(Cc2ccco2)CC1 (stereo not given),n,n,9.2,n,n,n,n
COc1ccc(C[C@H]2CN3C(=NC[C@@H]3C)N2CCNC(=O)CCC2CCCCC2)cc1,n,n,11,n,n,n,n
O=[N+]([O-])c1cc(-n2cnnn2)ccc1N1CCC(Cc2ccccc2)CC1,n,26,12,n,n,n,9.2
COc1cccc(C(NC(C)=O)c2ccc3cccnc3c2O)c1 (stereo not given),n,n,n,n,n,x,x
Cc1ccc(-c2[nH]nc(N)c2N=Nc2ccccc2C)cc1,44,n,9.7,n,n,25,16
Cc1n[nH]c(C)c1S(=O)(=O)N1CCC(C(=O)O)CC1,n,n,n,n,n,x,x
Cc1ccc(-c2cc(C(=O)NN=Cc3cccc(OCc4ccccc4)c3)[nH]n2)cc1C,x,n,11,x,x,n,12
CCOc1ccc(S(=O)(=O)Nc2ccc(F)cc2)c(C)c1C,n,n,9.5,n,n,n,12
CC1CCCCN1CCNC(=O)CCc1nnc2n(Cc3ccccc3)c(=O)c3ccccc3n12 (stereo not given),n,n,n,n,n,x,x
COc1cc(OC)cc(-c2cn[nH]c2N)c1,n,n,9.1,n,n,n,13.2
CCCOC(=O)c1ccc(Oc2c(-c3ccc(OCC)cc3O)n[nH]c2C)cc1,30,n,9.8,n,n,24,15
